A selection: hits, their analogues and other compounds. The true share with any hit is near 4.8%.
hgDAF12 agonist: activates the H. glycines DAF-12 receptor ligand-binding domain. HEK293 GAL4-hgDAF12 UAS-luciferase reporter, agonist luminescence; normalized to butyrate control. activation, % at 6.8 µM. 1.8% of 370,000 active. AID 687014;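 active = activation above a cutoff set at the mean of all screened compounds plus 3 SD, cut at about 10% in these data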
DAX1 inh-1: inhibits human nuclear receptor DAX1. 0.99% of 340,000 active. HEK293 Gal4-DAX1 luciferase reporter, luminescence. P51843. inhibition, % at 6.75 µM;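 active = inhibition above the mean over all tested compounds plus 3 SD, cut at about 4.2% in these data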;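 also: inhibition shows as a rise in luminescence from relieved DAX1 repression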
Target sequence (P51843 207-470 limits assumed): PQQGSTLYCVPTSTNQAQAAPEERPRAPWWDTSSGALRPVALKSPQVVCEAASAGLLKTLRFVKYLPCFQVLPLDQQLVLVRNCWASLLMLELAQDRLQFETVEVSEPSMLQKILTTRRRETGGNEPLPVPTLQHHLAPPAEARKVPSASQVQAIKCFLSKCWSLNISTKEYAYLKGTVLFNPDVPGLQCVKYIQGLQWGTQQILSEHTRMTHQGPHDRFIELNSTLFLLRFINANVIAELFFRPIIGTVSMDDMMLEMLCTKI
DAX1 inh-2: DAX1 (NR0B1) inhibition, primary screen; HEK293T StAR-luciferase reporter, SF-1/DAX-1 repression relief; 1.1% of 370,000 active; inhibition, % at 6.8 µM; AID 652010;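 active = inhibition above the mean over all tested compounds plus 3 SD, cut at about 3.6% in these data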;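 also: higher inhibition means more luminescence from relief of DAX-1 repression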
ssDAF12 agonist: S. stercoralis DAF-12 activation, primary screen | HEK293 ssDAF-12/GRIP1 lit1-tk-luc reporter, luminescence; % of 3 µM dafachronic acid response | activation, % at 6.8 µM | 1% of 370,000 active;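 active = activation above the mean over all tested compounds plus 3 SD, cut at about 0.9% in these data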
SMARCA2 activ: activators of SMARCA2 function | MG213 cells, MMTV-luciferase reporter, dexamethasone, overnight | activation, % at 9.1 µM | 1% of 370,000 active | AID 652017; in the data active = activation above about 7.8%
hcDAF12 agonist: H. contortus DAF-12 activation, primary screen. HEK293 hcDAF-12 lit1-tk-luc reporter, luminescence; 0% DMSO, 100% Δ7-dafachronic acid. activation, % at 6.8 µM. 1.4% of 370,000 active;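 active = activation above the mean of all tested compounds plus 3 SD, cut at about 5.5% in these data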
LXRb hcDAF ctr: activates human LXR-beta, counter-screen for hcDAF-12 agonists; shares compounds with hcDAF12 agonist; HEK293 Gal4-LXR tk-luc reporter, luminescence, 24 h; normalized: DMSO 0%, positive control 100%; activation, % at 6.8 µM; 3,400 tested, under 10 active; AID 743027;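 active = mean percent activation of the reporter above a cutoff set as the average over tested compounds plus their standard deviation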
hcDAF12 ag: confirmation of H. contortus DAF-12 agonists; shares compounds with hcDAF12 agonist; HEK293 hcDAF-12 lit1-tk-luc reporter, luminescence; % of Δ7-dafachronic acid response; activation, % at 6.8 µM; 61% of 3,400 active;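 active = mean activation across triplicate tests above the threshold derived from the earlier primary screen, cut at about 5.5% in these data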
Large screens that a line does not name were inactive (follow-up assays come after a bar, where shown).

COC(=O)[C@]12C[C@H](CC(=O)NCCCN3CCCC3=O)C(=O)N(CCc3ccc(OC)c(OC)c3)C1=C[C@H](C1CCCC1)O[C@@H]2C	none (no result: DAX1 inh-1)
COc1ccc(O)c(/C=C(\C#N)C(=O)Nc2ccccn2)c1	hcDAF12 agonist 7.9 | LXRb hcDAF ctr inactive | hcDAF12 ag 5.7
COc1ccccc1Cc1c(-c2ccc(C)cc2)nc2cc(C)c(Br)c(C)n12	hgDAF12 agonist 12.2, ssDAF12 agonist 1.9, hcDAF12 agonist 9.9 (no result: DAX1 inh-1) | LXRb hcDAF ctr inactive | hcDAF12 ag 11.3
CCOc1ccccc1CN1CCN(Cc2cc3ccccc3[nH]2)CC1CCO (configuration not stated)	hcDAF12 agonist 7.0 | LXRb hcDAF ctr inactive | hcDAF12 ag inactive
O=C(Nc1nc(-c2cccs2)c(-c2cccs2)s1)C1CCCC1	hcDAF12 agonist 8.1 | LXRb hcDAF ctr inactive | hcDAF12 ag inactive
O=C(CSc1nnc(NC(=O)c2ccco2)s1)Nc1ccccc1F	none
N#CC(C#N)=Cc1cc2ccccc2nc1N1CCCCC1	hcDAF12 agonist 7.1 | LXRb hcDAF ctr inactive | hcDAF12 ag inactive
O=C(N[C@H](Cc1ccccc1)C(=O)N1CCN(c2ncccn2)CC1)[C@H]1O[C@@H](n2ccc(=O)[nH]c2=O)[C@H](O)[C@@H]1O	none (no result: DAX1 inh-1)
O=C(Nc1ccc(F)c(F)c1)c1ccc2c(c1)OCO2	none
COCC(=O)Nc1ccc2c(c1)C(=O)N(C)[C@@H]1CC[C@@H](CC(=O)OC)O[C@H]1CO2	none (no result: DAX1 inh-1)
CC(=O)C1CCCN(C(=O)c2ccc3oc(CCc4ccccc4)nc3c2)C1 (configuration not stated)	DAX1 inh-2 3.9, hcDAF12 agonist 7.0 | LXRb hcDAF ctr inactive | hcDAF12 ag inactive
COc1ccc(-c2cn3cc(Cl)ccc3n2)cc1OC	hcDAF12 agonist 8.6 | LXRb hcDAF ctr inactive | hcDAF12 ag inactive
COc1ccccc1Cc1c(-c2ccc(F)cc2)nc2cc(C)c(Br)c(C)n12	ssDAF12 agonist 1.1, hcDAF12 agonist 8.6 (no result: DAX1 inh-1) | LXRb hcDAF ctr inactive | hcDAF12 ag 6.7
CCOC(=O)Nc1ccc2c3c(cccc13)-c1ccccc1-2	DAX1 inh-2 4.2, hcDAF12 agonist 8.2 | LXRb hcDAF ctr inactive | hcDAF12 ag 7.7
Cc1[nH]n(C(N)=S)c(=O)c1N=Nc1ccc2ccccc2c1	hgDAF12 agonist 13, ssDAF12 agonist 1.3, hcDAF12 agonist 15 | LXRb hcDAF ctr inactive | hcDAF12 ag 9.0
O=C1C(C=NCc2ccncc2)=C(O)c2ccccc21	none
CCOC(=O)/C(=N/O)C1=NC(C)(C)Cc2cc(C)c(C)cc21	none
Cc1ccc(S(=O)(=O)NC(=O)NCCCN2CCOCC2)cc1	hcDAF12 agonist 7.6 | LXRb hcDAF ctr inactive | hcDAF12 ag inactive
COC(=O)[C@H](CC(C)C)N(CCCc1cn(Cc2ccccc2)nn1)S(=O)(=O)c1ccccc1Br	none (no result: DAX1 inh-1)
CCOC(=O)[C@@H]1CSCCS(=O)(=O)N1C(=O)[C@H](CCSC)NC(=O)OC(C)(C)C	none (no result: DAX1 inh-1)
CCN1CCCCC(NC(=O)c2ccccc2OC)C1=O (configuration not stated)	none (no result: DAX1 inh-1)
O=C(NCCc1ccccc1)C1CCC(=O)N(CCCN2CCCC2=O)C1 (configuration not stated)	ssDAF12 agonist 1.9, hcDAF12 agonist 7.8 | LXRb hcDAF ctr inactive | hcDAF12 ag inactive
Cc1c(Cc2ccccc2)c(=O)oc2c(C)c(OCC(=O)NCC3CCC(C(=O)O)CC3)ccc12 (configuration not stated)	hcDAF12 agonist 7.3 | LXRb hcDAF ctr inactive | hcDAF12 ag inactive
CCOC(=O)[C@@]12CCCC=C1N(CCc1ccc(Cl)cc1)C(=O)[C@H]2CC(=O)N1CCOCC1	none (no result: DAX1 inh-1)
COc1ccc2nc(N=Nc3ccc(O)c4ccccc34)sc2c1	hcDAF12 agonist 12 | LXRb hcDAF ctr inactive | hcDAF12 ag inactive
O=C(NCC1CCCO1)c1cc2cc(F)ccc2[nH]1 (configuration not stated)	hcDAF12 agonist 7.1 | LXRb hcDAF ctr inactive | hcDAF12 ag inactive
Cc1cccc(C)c1NC(=O)C1CCCN1S(=O)(=O)c1cccc2cccnc12 (configuration not stated)	none (no result: DAX1 inh-1)
Cn1cccc1C(=O)N1CCN(S(=O)(=O)c2ccc(C(C)(C)C)cc2)CC1	none (no result: DAX1 inh-1)
CC(=O)c1cccc(NC(=O)c2cnccn2)c1	none
CCCc1nc2c(C)cc(Br)cn2c1Cc1ccc(C)cc1	hcDAF12 agonist 7.4 (no result: DAX1 inh-1) | LXRb hcDAF ctr inactive | hcDAF12 ag 10
COC(=O)C1CN(Cc2cn(Cc3ccc(OC)cc3)nn2)CCS(=O)(=O)N1Cc1ccccc1 (configuration not stated)	none (no result: DAX1 inh-1)
CCCCCCn1cnc2c(oc3nc4c(cc32)CCCC4)c1=O	none
OCCC1CN(Cc2ccccc2O)CCN1CCCc1ccccc1 (configuration not stated)	hcDAF12 agonist 7.8 | LXRb hcDAF ctr inactive | hcDAF12 ag inactive
O=C(COc1ccccc1[N+](=O)[O-])OCC(=O)N1CCC(Cc2ccccc2)CC1	hcDAF12 agonist 7.6 | LXRb hcDAF ctr inactive | hcDAF12 ag inactive
Cc1ccc(NC(=O)c2c(Cl)nc3ccccn23)cc1	hgDAF12 agonist 13, ssDAF12 agonist 1.1, hcDAF12 agonist 12 | LXRb hcDAF ctr inactive | hcDAF12 ag 10
CCC[C@H]1[C@@H](NC(=O)C2CCOC2)CC[C@@]23CCCN2C(=O)CCC[C@@H]13 (some centres not stated)	none (no result: DAX1 inh-1, DAX1 inh-2, SMARCA2 activ)
COc1cc(Cn2cc([C@]34C[C@H]5C(=O)N(C)CC(=O)N5[C@H]3N(S(=O)(=O)c3ccccc3)c3ccccc34)c3ccccc32)cc(OC)c1	none (no result: DAX1 inh-1, DAX1 inh-2, SMARCA2 activ)
O=C(NC(=S)Nc1cccc2cccnc12)c1cccs1	hcDAF12 agonist 6.6 | LXRb hcDAF ctr inactive | hcDAF12 ag inactive
Cc1ccc(-c2nc(C3CCCN(S(=O)(=O)c4ccccc4)C3)no2)cc1 (configuration not stated)	none (no result: DAX1 inh-1)
Fc1ccccc1N=C1NN=C(c2ccccc2)CS1	hgDAF12 agonist 12, ssDAF12 agonist 1.0, hcDAF12 agonist 12 | LXRb hcDAF ctr inactive | hcDAF12 ag 8.5
CC1CCCCN1S(=O)(=O)c1ccc(C(=O)Nc2ccccc2-c2nc3ccccc3s2)cc1 (configuration not stated)	hcDAF12 agonist 11 | LXRb hcDAF ctr inactive | hcDAF12 ag inactive
CCN1C(=O)N(C(C)=O)[C@@H]2C[C@H](C(=O)N3CCCC3)[C@H](C)[C@H](c3ccccc3)C[C@@H]21	none (no result: DAX1 inh-1)
Nc1ccc(N=Nc2ccccc2)c2ccccc12	hcDAF12 agonist 8.2 | LXRb hcDAF ctr inactive | hcDAF12 ag inactive
Cc1ccc2sc(-c3ccc(NC(=O)CCN4C(=O)c5ccccc5C4=O)cc3)nc2c1	hcDAF12 agonist 10.0 (no result: DAX1 inh-1) | LXRb hcDAF ctr inactive | hcDAF12 ag 9.0
C=CCOc1ccc(C(c2c(C(=O)O)[nH]c3ccccc23)c2c(C(=O)O)[nH]c3ccccc23)cc1	hcDAF12 agonist 7.5 | LXRb hcDAF ctr inactive | hcDAF12 ag 7.6
COc1ccccc1OCCNC(=O)c1cc(F)c(F)cc1Cl	hcDAF12 agonist 7.8 | LXRb hcDAF ctr inactive | hcDAF12 ag inactive
COC(=O)C1=C(C)N(Cc2cccc(C(F)(F)F)c2)C(=NCc2cc(OC)c(OC)c(OC)c2)NC1c1ccccc1C(F)(F)F (configuration not stated)	none (no result: DAX1 inh-1)

Screening results from PubChem BioAssay.
